26 molecules from PubChem BioAssay AID1662 (Broad Institute, 2009) can be followed below.

About 4,000 (1.3%) of roughly 300,000 compounds were called active.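 The calls were made as follows: active = mean replicate score, as percent of positive control median, at least 50; inconclusive = mean below 50 but one replicate at or above 50; inactive = mean and every replicate below 50.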 The full list was thinned out, with actives kept by preference.

This assay can be described thus: S. pyogenes SKKanGAS growth inhibitors in kanamycin, primary screen, streptokinase expression inhibitor project, SKKanGAS strain, BacTiter-Glo luminescence (AID 1662).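 Also: strain carries kanamycin resistance gene driven by streptokinase promoter and grows in 40 µg/ml kanamycin; loss of luminescence reflects streptokinase promoter inhibition or plain growth inhibition; 0% = median of DMSO wells and 100% = positive control at its reference dose.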 Conditions: 6 h, at 7.5 µM, stronger effect = higher value.
As to `Cc1cc(C(=O)OCC(=O)NCc2ccco2)c(C)n1-c1ccccc1`, the inhibition is 2.24% (inactive).

As to `O=C(CC1CCCCC1)Nc1c2c(nn1-c1ccc(F)cc1)CS(=O)(=O)C2`, the inhibition was -9.45% (inactive).

For `COc1ccccc1CCNC(=O)c1c(C)nn(CC(C)C)c1Cl`, the inhibition is -0.777% (inactive). As for `COc1ccc(Cl)cc1N(CC(=O)N1CCCCC1)S(C)(=O)=O`, the inhibition is -8.05% (inactive). For the molecule `Cc1ccc(S(=O)(=O)Nc2nc(C)cc(N/N=C/c3ccc(O)cc3)n2)cc1`, the inhibition is -2.8% (inactive). In the case of `c1ccc2sc(NN=C3CCCC3)nc2c1`, the inhibition was 18.5% (inactive).

For `CCOc1cc(N2CCOCC2)c(OCC)cc1NC(=O)c1cc(C)nc2ccccc12`, the inhibition is 6.5% (inactive). Take `CN(CCc1ccccn1)S(=O)(=O)c1ccc2c3c(cccc13)C(=O)N2`: the inhibition is -0.86% (inactive).

For the molecule `CCOc1ccc(C(=O)NC(=S)Nc2ccc(N3CCOCC3)c(Cl)c2)cc1[N+](=O)[O-]`, the inhibition is 84% (active).

On to `O=C(Cn1cnc2ccccc21)Nc1ccccc1-c1ccccc1`, for which the inhibition was 0.579% (inactive). On to `CCN(CC)C(=O)CS(=O)CC(=O)Nc1cc(OCCOC)c(Cl)cc1Cl` (stereo unspecified), for which the inhibition is 0.17% (inactive).

In the case of `Clc1cccc(N=C2NN=C(c3ccc4c(c3)OCCO4)CS2)c1`, the inhibition is 21.6% (inactive).

On to `O=C(N/N=C/c1cc([N+](=O)[O-])ccc1O)/C(=C\c1cccs1)NC(=O)c1ccccc1`, for which the inhibition was 83.5% (active). In the case of `Cc1cc([N+](=O)[O-])ccc1NC(=O)c1ccc(NC(=O)C(C)C)cc1`, the inhibition was 10.6% (inactive).

As for `CCC(=O)N1CCN(c2ccccc2NC(=O)COc2cccc(C)c2C)CC1`, the inhibition was 5.73% (inactive). In the case of `Cc1ccc(C2CCN(C(=S)Nc3cccc(Cl)c3)C2)cc1` (stereo unspecified) it was 14.8% (inactive); in that of `CCCc1ccc(OCC(=O)NNC(=S)NC(=O)c2ccco2)cc1`, 113% (active). In the case of `COC(=O)c1cc(CNC(=O)CC(C)c2ccccc2)ccc1OC` (stereo unspecified), the inhibition is -1.27% (inactive). In the case of `NS(=O)(=O)c1ccc(CCNC(=O)CN2C(=O)c3ccccc3S2(=O)=O)cc1` it was -2.59% (inactive). With `CCOC(=O)C1(Cc2cccc(OC)c2)CCCN(C(=O)CCSC)C1` (stereo unspecified), the inhibition was 1.89% (inactive). Take `Clc1nc(NC2CCCC2)nc(N2CCOCC2)n1`: the inhibition was 3.5% (inactive). On to `NC(N)=N/N=C/c1ccc(OCc2ccc(Cl)cc2Cl)cc1`, for which the inhibition is 50.8% (active).

On to `Cc1nnc(SCC(=O)NC2CCCC2)s1`, for which the inhibition was -0.971% (inactive). In the case of `COc1cc2ccccc2cc1C(=O)N(CCN(C)C)c1nc2c(F)cccc2s1` it was 0.17% (inactive); in that of `Cc1ccsc1C(=O)OCC(=O)c1cc2ccccc2o1`, 49.9% (active); in that of `CN(C)CCNc1ccc(-c2n[nH]c(=O)c3ccccc23)cc1[N+](=O)[O-]`, -10.2% (inactive).

For orientation: inhibition means the relative decrease from the control value, in per cent.
